Measured values reported in PubChem BioAssay (NCATS).
Results filed as inconclusive are left out. Values without a mark were called inactive. The source made the active and inactive calls. Calls follow the shape of the dose curve; as a rule, active = well fitted cell-killing curve with a large enough effect; inconclusive = small, poorly fitted or top-dose-only effect, or effect the other way; inactive = no such curve, though single readings can be large or run the other way.

Experiment: Viability qHTS for spleen associated tyrosine kinase inhibitor (SYKi) drug resistant MV4-11 cells (AID 1963824); also: nearly all actives have a fitted effect of over 35% in size
Conditions: SYKi-resistant MV4-11 viability, CellTiter-Glo, 72 h; series mostly up to 45 µM; viability, % of control: at the top concentration
Summary of the method: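 CellTiter-Glo luminescence, read 10 min after reagent addition, reports viability after a 72 hr compound exposure. Cells are an MV4-11 line made resistant to SYK inhibition, seeded at 500 per well onto compound-containing plates.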
Potency is read from the fitted curve at half-maximal effect.

Compound | Potency | viability, % of control
CC1(C)CC23[C@@H]4CC(=O)[C@@H]2COC(=O)[C@@H]3CC[C@H]41 | 1.64 µM (active) | –
CC(C)CCNC(=O)c1ccc2c(c1)nc(Nc1n[nH]c3ccc(-c4ccccc4OC(F)(F)F)cc13)n2C1CCC(O)CC1 (configuration not stated) | 16.4 µM (active) | –
C[C@@H]1C[C@H](O[C@@H]2O[C@H](CO[C@@H]3OC[C@](O)(CO)[C@H]3O)[C@@H](O)[C@H](O)[C@H]2O)CC(C)(C)[C@H]1/C=C/[C@@H](C)O | – | 68.9% [at 17.3 µM]
CC(Oc1ccc2[nH]nc(/C=C/c3cnn(CCO)c3)c2c1)c1c(Cl)cncc1Cl (configuration not stated) | 0.0116 µM (active) | –
CCC/C=C/C=C/C1CC(O)C2(O)C(=O)OCC12 (configuration not stated) | – | 87.1%
C/C=C/C=C/c1cc2c(C=O)c(O)c(CC=C(C)C)cc2o1 | 18.4 µM (active) | –
CC(C)(C)c1ccc(S(=O)(=O)Nc2ccc(Cl)cc2C(=O)c2cc[n+]([O-])cc2)cc1 | 20.6 µM (active) | –
